Results reported in PubChem BioAssay AID1159580 (chemical genetic matrix, 2015).
Values joined by “and” are separate entries in the source; they are usually repeats but may differ in a detail not shown here. Equal entries are not always repeated. The campaign covered roughly 5,500 compounds. About 2,000 (36%) were called active. About 18% were inconclusive and are not listed. Cut-off read from the data, not from the text of the source: active = normalized growth mostly below about 0.91 (no sharp cut-off); inconclusive = no clear call, values can overlap the other calls; inactive = mostly above about 0.92. The list shows a part of the results.

Assay: chemical genetic growth profiling, strain panel (AID 1159580);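 note: tested at 20 µM; growth read once vehicle control cultures reached saturation at 30 °C; 1 = growth at the plate median or of vehicle wells; lower values mean less growth of the strain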
Settings: S. cerevisiae deletion strains, growth OD

Measured: normalized growth

CCc1ccc(CCOc2ccc(CC3SC(=O)NC3=O)cc2)nc1 (configuration not stated)
inactive: locus YAL013W, strain DEP1, active compounds read low 1.01 | locus YAL021C, strain ccr4, active compounds read low 1.03 | locus YAL026C, strain drs2, active compounds read low 1.01 | locus YAL030W, strain snc1, active compounds read low 0.999 | locus YBL061C, strain skt5, active compounds read low 1.01 | locus YBR009C, strain hhf1, active compounds read low 1 | locus YBR021W, strain FUR4, active compounds read low 1 | locus YBR023C, strain chs3, active compounds read low 1 | locus YBR171W, strain sec66, active compounds read low 1.02 | locus YBR229C, strain ROT2, active compounds read low 0.993 | locus YBR231C, strain swc5, active compounds read low 0.999 | locus YBR279W, strain paf1, active compounds read low 1 | locus YCL011C, strain gbp2, active compounds read low 1 | locus YCL016C, strain dcc1, active compounds read low 1 | locus YCL029C, strain bik1, active compounds read low 0.996 | locus YCL061C, strain MRC1, active compounds read low 1.01 | locus YCL069W, strain vba3, active compounds read low 1.01 | locus YCR088W, strain abp1, active compounds read low 1.01 | locus YDL005C, strain med2, active compounds read low 1 | locus YDL035C, strain GPR1, active compounds read low 0.983 | locus YDL040C, strain nat1, active compounds read low 0.99 | locus YDL074C, strain BRE1, active compounds read low 0.974 | locus YDL101C, strain DUN1, active compounds read low 1.01 | locus YDL134C, strain PPH21, active compounds read low 0.998 | locus YDL185W, strain tfp1, active compounds read low 1 | locus YDL192W, strain arf1, active compounds read low 0.996 | locus YDR001C, strain nth1, active compounds read low 1.01 | locus YDR069C, strain doa4, active compounds read low 1.03 | locus YDR101C, strain arx1, active compounds read low 0.995 | locus YDR137W, strain rgp1, active compounds read low 0.916 | locus YDR150W, strain NUM1, active compounds read low 1.01 | locus YDR159W, strain sac3, active compounds read low 1.01 | locus YDR162C, strain NBP2, active compounds read low 1.02 | locus YDR195W, strain ref2 0.995 | locus YDR297W, strain sur2, active compounds read low 1.02 | locus YDR318W, strain mcm21, active compounds read low 0.994 | locus YDR334W, strain swr1, active compounds read low 1.02 | locus YDR335W, strain msn5, active compounds read low 1.02 | locus YDR388W, active compounds read low 0.989 | locus YDR392W, strain spt3, active compounds read low 1 | locus YDR502C, strain sam2, active compounds read low 0.994 | locus YEL003W, strain gim4, active compounds read low 1.02 | locus YEL037C, strain rad23, active compounds read low 1.01 | locus YEL061C, strain CIN8 (second series), active compounds read low 1 | locus YEL061C, strain CIN8, active compounds read low 1.02 | locus YER015W, strain faa2, active compounds read low 1.01 | locus YER016W, strain bim1, active compounds read low 1.01 | locus YER110C, active compounds read low 0.997 | locus YER111C, strain swi4, active compounds read low 1 | locus YER155C, strain BEM2 (second series), active compounds read low 1.05 | locus YER155C, strain BEM2, active compounds read low 0.995 | locus YER167W, strain BCK2, active compounds read low 1 | locus YFR010W, strain ubp6, active compounds read low 1.02 | locus YGL078C, strain dbp3, active compounds read low 0.988 | locus YGL086W, strain mad1, active compounds read low 0.996 | locus YGL167C, strain pmr1, active compounds read low 1 | locus YGL173C, strain kem1, active compounds read low 1.02 | locus YGL227W, strain vid30, active compounds read low 0.995 | locus YGL240W, strain doc1, active compounds read low 1.02 | locus YGL248W, strain PDE1, active compounds read low 0.999 | locus YGL253W, strain hxk2, active compounds read low 0.993 | locus YGR078C, strain PAC10, active compounds read low 1.06 | locus YGR135W, strain pre9, active compounds read low 0.993 | locus YGR229C, strain SMI1, active compounds read low 1.01 | locus YGR252W, strain gcn5, active compounds read low 0.946 | locus YHR013C, strain ard1, active compounds read low 1.03 | locus YHR027C, strain rpn1, active compounds read low 1.02 | locus YHR030C, strain SLT2, active compounds read low 1 and 0.969 | locus YHR079C, strain IRE1 (second series), active compounds read low 0.993 | locus YHR079C, strain IRE1, active compounds read low 0.959 | locus YHR094C, strain hxt1, active compounds read low 0.988 | locus YHR129C, strain ARP1, active compounds read low 0.999 | locus YHR142W, strain chs7, active compounds read low 1.01 | locus YHR200W, strain rpn10, active compounds read low 0.995 | locus YIL066C, strain RNR3, active compounds read low 1.01 | locus YIL073C, strain SPO22, active compounds read low 1.05 | locus YIL125W, strain kgd1, active compounds read low 0.988 | locus YIR030C, strain dcg1, active compounds read low 0.994 | locus YJL092W, strain hpr5, active compounds read low 1 | locus YJL095W, strain BCK1 (second series), active compounds read low 0.998 | locus YJL095W, strain BCK1, active compounds read low 0.979 and 1.01 | locus YJL115W, strain asf1, active compounds read low 1 | locus YJL129C, strain trk1, active compounds read low 1.02 | locus YJL134W, strain LCB3, active compounds read low 1 | locus YJL154C, strain vps35, active compounds read low 1.02 | locus YJL164C, strain tpk1, active compounds read low 0.991 | locus YJL166W, strain qcr8, active compounds read low 1.02 | locus YJL168C, strain set2, active compounds read low 0.99 | locus YJL187C, strain SWE1 (second series), active compounds read low 1.01 | locus YJL187C, strain SWE1, active compounds read low 1.01 | locus YJR043C, strain POL32, active compounds read low 0.991 | locus YJR066W, strain TOR1, active compounds read low 0.942
